Assay outcomes as filed in PubChem BioAssay.
Shiga inhibitor = blocks Shiga toxin action in Vero cells; Vero cells, Shiga toxin protein synthesis inhibition reporter; actives 9.2% (n = 290,000); inhibition, % at 38.7 µM; in the data active means inhibition mostly above about 28%, no sharp cut-off; inactive means mostly below about 43%; further: 0% is about no effect
Pf growth 48h = inhibits P. falciparum growth in the first generation, 48 h; P. falciparum luciferase growth in erythrocytes, 48 h; Potency, µM (highest dose often 28.7 µM), for inactives: at the top dose activity change, negative = inhibition, hits mostly inhibitors; actives 5.9% (n = 310,000); AID 504832; further: potency means the concentration at half of the fitted maximal effect; on the % scale 0 is the no-effect control and ±100 the full control effect
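Luciferase-expressing parasites in RBCs, 2% Hct / 0.1% parasitemia final; RPMI 1640 + 0.5% Albumax; 37 C, 5% CO2, one generation; luminescence read-out, lower signal = inhibition.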
Pf growth 96h = P. falciparum growth inhibition at 96 hour, primary screen for plastid delayed-death inhibitors. P. falciparum luciferase reporter growth, 96 h. Potency, µM (highest dose often 28.7 µM), for inactives: top-dose activity change, negative = inhibition, usual class: inhibitors. actives 6.9% (n = 320,000). AID 504834; further: potency means the concentration at half of the fitted maximal effect; on the % scale 0 is the no-effect control and ±100 the full control effect
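Cell-based qHTS: luciferase-tagged P. falciparum in erythrocytes (2% hematocrit, 0.05% parasitemia final) incubated with compounds for 96 hours, 37 C, 5% CO2; luciferase detection reagent then added and luminescence measured.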
NS1 function inh = blocks influenza NS1 protein function. Potency, µM (highest dose often 46.1 µM), inactives show at the highest dose activity, positive = more growth. actives 0.4% (n = 270,000); calls by dose curve; further: potency means the concentration at half of the fitted maximal effect; actives are rising curves; nearly all actives have a fitted effect of over 50% in size
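OD600 was taken as the measure of yeast growth restored by compound in an NS1-expressing S. cerevisiae strain. Cells had been washed out of glucose medium and diluted 1:100 into galactose -URA medium, pH 6.0.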
Giardia FBPA inh = inhibitors of Giardia lamblia fructose-1,6-bisphosphate aldolase; A8B2U2; purified Giardia FBPA; Potency, µM (top dose mostly 59.6 µM), for the others: top-dose activity, negative = inhibition, actives largely listed as inhibitors; actives 0.71% (n = 290,000); AID 2451; further: potency means the concentration at half of the fitted maximal effect; on the % scale 0 is the no-effect control and ±100 the full control effect; nearly all actives have a fitted effect of over 55% in size
Target sequence (A8B2U2 whole entry, looked up): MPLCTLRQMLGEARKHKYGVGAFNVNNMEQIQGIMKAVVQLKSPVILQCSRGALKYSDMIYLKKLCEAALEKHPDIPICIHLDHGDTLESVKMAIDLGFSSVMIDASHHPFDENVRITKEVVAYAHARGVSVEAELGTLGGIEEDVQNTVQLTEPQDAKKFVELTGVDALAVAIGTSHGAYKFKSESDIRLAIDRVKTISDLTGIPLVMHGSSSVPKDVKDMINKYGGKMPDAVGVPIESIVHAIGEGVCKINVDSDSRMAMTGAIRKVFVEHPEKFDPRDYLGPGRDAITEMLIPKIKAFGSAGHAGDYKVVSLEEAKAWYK
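Giardia FBPA (40 nM reagent) was preincubated 10 min at RT with compound (up to 57.5 uM final), then substrate plus GAPDH/TPI/NAD/arsenate coupling system with diaphorase/resazurin was added; resorufin fluorescence (525/598 nm) was read after 20 min.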
CHX counter = affects cycloheximide protein synthesis inhibition readout, counter-screen; AID 2314; max response, %; actives 12% (n = 300,000); cell reporter, cycloheximide protein synthesis inhibition counterscreen; in the data active means max response mostly above about 13%, no sharp cut-off; inactive means mostly below about 14%; further: read at 38.3 µM for the half of the compounds with a filed dose; 0% is about no effect
An asterisk follows results filed as active; ? = inconclusive; . = no result given; ! = not confirmed by another sample; [ ] = dose if it differs, or a comment. The list is not random: actives were taken first. Their share in the collection is about 21%. Unless noted, the call rests on the fitted dose curve; in most records, active means well fitted curve in the direction sought with a large enough effect; inconclusive means small, poorly fitted or top-dose-only effect, or another doubt; inactive means no such curve, though single readings can be large; an effect the other way counts as inactive or inconclusive.

SMILES	Shiga inhibitor	Pf growth 48h	Pf growth 96h	NS1 function inh	Giardia FBPA inh	CHX counter
O=C(OC(C(=O)Nc1ccc(Cl)cc1C(F)(F)F)c1ccccc1)c1c(Cl)cccc1Cl (stereo unspecified)	-9	12µM*	0%	-6%	0%	1
COc1ccc(C(=O)Nc2ccc(-c3cn4ccsc4n3)cc2)cc1S(=O)(=O)N1CCOCC1	26	?	0.33µM*	-7%	3%	-5
Cc1ccc(OCc2nc3ccccc3[nH]2)cc1	57*	32%	22%	-23%	-2%	61*
Cn1c(CC(=O)Nc2ccccc2)nnc1SCC(=O)Nc1ccc(N2CCOCC2)cc1	29	27%	-3%	-18%	1%	39*
Cc1ccc(NCCC(=O)c2ccc(Cl)cc2)cc1C	22	43%	96%	0%	.	-1
OCCn1cnc2c(SCc3ccccc3)ncnc21	.	.	.	0%	.	.
Cc1nc2cc(OCc3cc(C(=O)NC(C)c4cn(C)nc4C)no3)ccc2s1 (stereo unspecified)	1	23%	1%	10%	.	14
CCCOC(=O)/C(C)=N\NC(=O)c1ccco1	154*	.	-36%	-9%	-4%	64*
Cc1ccccc1-c1nc(Nc2ccncc2)c2ccccc2n1	.	.	.	.	-2%	.
COc1cc(NC(=S)NC2CC(C)(C)NC(C)(C)C2)c(OC)cc1Cl	-1	?	?	-3%	-6%	-5
COC(=O)c1ccc(N2CCN(C)CC2)c(NC(=O)c2ccc(Br)o2)c1	15	?	10%	-2%	.	-2
Cc1ccc2[nH]c(=O)c(C(c3nnnn3C(C)(C)C)N(Cc3ccco3)CC3CCCO3)cc2c1 (stereo unspecified)	32	6.6µM*	?	-3%	3%	7
Cc1ccc(C(=O)Nc2nc(C)c(C)s2)o1	62*	.	284%	-14%	-6%	35*
O=c1c(CCc2ccccc2)nc2cnc(N3CCNCC3)nc2n1CCc1ccccc1	.	.	.	.	-10%	.
COC(=O)c1c(NC(NC(C)=O)C(Cl)(Cl)Cl)sc2c1CCCC2 (stereo unspecified)	14	?	10µM*	15%	-16%	6
COc1ccccc1C1C(C(C)=O)=C(C)N=c2s/c(=C\c3cc(OC)c(OC)c(OC)c3)c(=O)n21 (stereo unspecified)	-1	9.3µM*	?	20%	-1%	-3
COc1cc(Cl)cc2c1Sc1ccccc1/C2=C/CCN(C)C	1	12µM*	?	9%	9%	-2
CC12CCC(/C(=N/O)C1=O)C2(C)C (stereo unspecified)	-6	.	.	.	-2%	6
COc1ccc(OCCC(=O)Nc2cc(C)on2)cc1	-1	-7%	.	-4%	0%	-4
O=C(NCCc1ccccc1)c1cc(-c2ccc3c(c2)OCO3)on1	0	31%	?	-6%	10%	-3
Cc1cc(C)nc(SCC(=O)c2ccc(F)cc2)n1	31*	-18%	222%	12%	3%	17*
COc1ccc(NC(=O)C(=O)NCCCn2ccnc2)cc1	20	16%	9%	6%	1%	4
Cc1ccc(-c2nnc(CSc3nnc(COc4cccc5ccccc45)n3-c3ccccc3)o2)cc1	-20	.	13µM*	?	-2%	2
C/C(CCN1CCCc2nc(C)c(C)cc21)=N\OC[C@@H](C)[C@H](OCc1ccccc1)C(C)C	.	.	.	.	0%[12.9 µM]	.
Cc1ccc(OCC(=O)N2CCCCCCC2)cc1C	29*	24%	12%	25%	-6%	21*
SMILES	Shiga inhibitor	Pf growth 48h	Pf growth 96h	NS1 function inh	Giardia FBPA inh	CHX counter
Cn1c(=O)c2c(nc(N3CCCCC3)n2CCSc2nc3ccccc3s2)n(C)c1=O	-10	1%	5%	-46%	0%	-2
Cc1ccc(NC(=O)COC(=O)COc2cccc3c2OC(C)(C)C3)cc1S(=O)(=O)N1CCOCC1	.	18%	-3%	.	.	.
O=C(CCOc1ccccc1)Nc1ccc([N+](=O)[O-])cc1	37*	-15%	0%	.	2%	23
CCOc1ccc2nc(N(CCCN(C)C)C(=O)c3ccc(S(=O)(=O)N4CCc5ccccc5C4)cc3)sc2c1	30	?	?	-24%	.	4
C[N+]1(CC(=O)OCCCc2ccccc2)CCOCC1	-3	15%	-41%	1%	.	-2
O=C(c1noc2c1CSc1ccccc1-2)N1CCN(c2ccc(Cl)cc2)CC1	19	28%	?	12%	-1%	-2
C=CCc1c(C)nc(SC)nc1Nc1ccc(C(C)=O)cc1	82*	?	?	-117%	-4%	46*
CC(=O)C1=C(O)C(=O)N(CCCN2CCOCC2)C1c1ccccc1[N+](=O)[O-] (stereo unspecified)	105*	-13%	-2%	0%	?	35*
N/C(=N\OC(=O)CC1CCCCC1)c1ccccn1	39	102%	107%	-5%	0%	14
COc1ccccc1OCC(O)Cn1c(=N)n(CCN2CCCCC2)c2ccccc21 (stereo unspecified)	18	3.3µM*	-22%	-5%	2%	-2
O=C(Cn1ccc2ccccc2c1=O)NCCC(=O)Nc1ccc2c(c1)OCCO2	38	7%	.	10%	-1%	23*
CCOC(=O)C1=C(COC(=O)/C=C/c2ccccc2Cl)NC(=O)NC1C (stereo unspecified)	56*	11%	10%	-38%	.	49*
COc1ccccc1CC(=O)NNS(=O)(=O)c1ccc([N+](=O)[O-])cc1	-12	33%	64%	4%	6%	1
Cc1noc(NS(=O)(=O)c2ccc(N/C=C\C(=O)c3ccccc3)cc2)c1C	118*	32%	?	.	?	46*
Cc1cccc(-c2nc(CNC(=O)c3ccco3)cs2)c1	106*	50%	?	-23%	8%	42*
CN1c2ccsc2C(O)=C(C(=O)Nc2ccccc2)S1(=O)=O	-1	-18%	4%	22%	18%	11
Cc1cc(C(=O)COc2cccc3cccnc23)c(C)n1C	2	12µM*	3.3µM*	-15%	-27%	-1
CCOc1ccc(NS(=O)(=O)c2ccc(NC(=S)NC(=O)C(C)C)cc2)cc1	1	-24%	.	14%	-5%	-1
CCOC(=O)c1sc(=NC(=O)c2cccc(C)c2)n(C)c1C	123*	322%	195%	.	3%	24*
CCSC(C)CC1C/C(=N/O)c2c(CC)noc2C1 (stereo unspecified)	4	15µM*	7%	-35%	6%	3
COc1cc(NC2c3ccccc3C(=O)N2Cc2ccc3c(c2)OCO3)cc(OC)c1OC (stereo unspecified)	-7	.	?	13%	-16%	-5
O=C(OCC1OC(OC(=O)c2cc(O)c(O)c(OC(=O)c3cc(O)c(O)c(O)c3)c2)[C@@H](OC(=O)c2cc(O)c(O)c(OC(=O)c3cc(O)c(O)c(O)c3)c2)C(OC(=O)c2cc(O)c(O)c(OC(=O)c3cc(O)c(O)c(O)c3)c2)C1OC(=O)c1cc(O)c(O)c(OC(=O)c2cc(O)c(O)c(O)c2)c1)c1cc(O)c(O)c(OC(=O)c2cc(O)c(O)c(O)c2)c1 (stereo partly specified)	.	3.4µM*	3µM*	.	3.5µM*	.
CCOc1ccc(C(=O)Nc2cc(C)on2)cc1OCC	-3	12µM*	-5%	-6%	0%	5
